LmPK inh = LmPK (Leishmania mexicana) enzyme inhibition. 0.37% of 290,000 active. Potency, µM (doses to about 57.5 µM), usual class: inhibitors. AID 1721. Q27686. purified LmPK, Kinase-Glo ATP luminescence, 1 h
Target sequence (Q27686 whole entry, looked up): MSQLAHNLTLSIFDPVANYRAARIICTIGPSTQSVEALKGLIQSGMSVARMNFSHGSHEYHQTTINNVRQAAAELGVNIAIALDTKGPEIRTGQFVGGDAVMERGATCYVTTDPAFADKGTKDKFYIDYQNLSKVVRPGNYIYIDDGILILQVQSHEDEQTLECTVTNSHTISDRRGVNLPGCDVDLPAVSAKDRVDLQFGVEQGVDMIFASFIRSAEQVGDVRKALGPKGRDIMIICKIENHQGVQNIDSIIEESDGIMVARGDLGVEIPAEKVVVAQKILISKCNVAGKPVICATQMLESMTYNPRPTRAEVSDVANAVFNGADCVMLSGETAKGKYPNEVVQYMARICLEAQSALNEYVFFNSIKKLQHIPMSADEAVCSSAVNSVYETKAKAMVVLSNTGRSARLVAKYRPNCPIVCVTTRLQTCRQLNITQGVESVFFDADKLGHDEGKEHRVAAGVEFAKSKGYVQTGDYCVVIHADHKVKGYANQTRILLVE
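Pyruvate kinase activity monitored as ATP production (luciferase luminescence). Conditions: 0.1 nM enzyme, 0.5 mM PEP, 0.1 mM ADP, 1 h, RT; normalized against uninhibited and no-enzyme wells.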
RE007 growth inh = less growth of the S. pombe RE007 Vpr strain. S. pombe RE007 Vpr strain, BacTiter-Glo ATP luminescence, 24 h. Potency, µM (top dose mostly 92.2 µM), hits mostly inhibitors. 0.21% of 360,000 active. AID 651644; active means well fitted falling curve with a large enough effect; inconclusive means small, poorly fitted or top-dose-only effect; inactive means no such curve, though single readings can be large or run the other way; further: nearly all actives have a fitted effect of over 50% in size
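Fission yeast strain RE007, carrying one chromosomally integrated HIV-1 vpr copy, was seeded at OD 0.01 in PMG+AL medium with 23 nL pinned compound. After 24 h at 30 °C and 99% humidity, viability was read by BacTiter-Glo luminescence.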
Giardia FBPA inh = inhibitors of Giardia lamblia fructose-1,6-bisphosphate aldolase | 0.71% of 290,000 active | purified Giardia FBPA | Potency, µM (highest dose often 59.6 µM), actives largely listed as inhibitors | A8B2U2 | AID 2451; further: nearly all actives have a fitted effect of over 55% in size
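40 nM FBPA preincubated 10 min at RT with compound (up to 57.5 uM final), then substrate plus GAPDH/TPI/NAD/arsenate coupling and diaphorase/resazurin added. Fluorescence read after 20 min at RT, 525/598 nm.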
TbPYK inhibitor = inhibitors of Trypanosoma brucei pyruvate kinase; Q57TT1; TbPYK enzyme, Kinase-Glo Plus ATP luminescence, 45 min; Potency, µM (highest dose often 76.8 µM), most hits filed as inhibitors; 0.12% of 410,000 active; AID 624173; further: nearly all actives have a fitted effect of over 50% in size
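ADP (130 uM final) triggers the TbPYK reaction after compound addition; incubation is 45 min at room temperature. Kinase-Glo Plus is then added and luminescence imaged. Normalized data are fitted to concentration-effect curves.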
Cycloheximide cs = counter-screen for Shiga toxin inhibitors: cycloheximide protein synthesis inhibition. 12% of 300,000 active. cell reporter, cycloheximide protein synthesis inhibition counterscreen. max response, %; in the data active means max response mostly above about 13%, no sharp cut-off; inactive means mostly below about 14%; further: read at 38.3 µM for the half of the compounds with a filed dose
Shiga toxin inh = Shiga toxin inhibition | Vero cells, Shiga toxin protein synthesis inhibition reporter | inhibition, % at 38.7 µM | 9.2% of 290,000 active | AID 2315; in the data active means inhibition mostly above about 28%, no sharp cut-off; inactive means mostly below about 43%
Large screens that a line does not name were inactive. Only a selection was taken, and hits are over-represented in it overall. Unless noted, the call rests on the fitted dose curve; in most records, active means well fitted curve in the direction sought with a large enough effect; inconclusive means small, poorly fitted or top-dose-only effect, or another doubt; inactive means no such curve, though single readings can be large; an effect the other way counts as inactive or inconclusive.

CSc1ccc(/C=C(\C#N)C(=O)Nc2cccc(C)c2)cc1	Cycloheximide cs 22
O=C(c1cc(-c2ccncc2)nc2ccccc12)N1CCN(c2ccccc2O)CC1	none (no result: Giardia FBPA inh)
O=C(/C=C/c1cn(CC(O)CN2CCCCCC2)c2ccccc12)c1ccccc1 (stereo unspecified)	none (no result: LmPK inh, RE007 growth inh, Giardia FBPA inh, Cycloheximide cs, Shiga toxin inh)
Cc1cc(C(=O)N2CCC2(C)C(=O)O)nn1C(C)(C)C (stereo unspecified)	none (no result: LmPK inh, Giardia FBPA inh, Cycloheximide cs, Shiga toxin inh)
O=C(Nc1cccc2cccnc12)OCc1ccccc1	Cycloheximide cs 30 (no result: LmPK inh, RE007 growth inh, Giardia FBPA inh, TbPYK inhibitor)
COc1ccc(/C=N/Nc2nc(C)cc(-c3ccccc3)n2)cc1OC	none
COCCN=C1Sc2nc3ccc(C)cc3cc2CN1Cc1cccs1	Cycloheximide cs 12, Shiga toxin inh 36
CC1CCc2nc3ncn(Cc4ccc(Cl)cc4)c(=O)c3cc2C1 (stereo unspecified)	none (no result: LmPK inh, RE007 growth inh, Giardia FBPA inh, Cycloheximide cs, Shiga toxin inh)
C=C(C)C1(O)OC(=O)C=C1OC (stereo unspecified)	Cycloheximide cs 8.5
CNc1ncncc1-c1ccccc1C	none (no result: LmPK inh, RE007 growth inh, TbPYK inhibitor, Cycloheximide cs, Shiga toxin inh)
C=CCC1(C)OC=Cc2nc3cc(Cl)c(Cl)cc3nc21 (stereo unspecified)	none (no result: LmPK inh, RE007 growth inh, TbPYK inhibitor, Cycloheximide cs, Shiga toxin inh)
CCCCn1nnc(NC(=O)c2cc3ccccc3o2)n1	Cycloheximide cs 44, Shiga toxin inh 42
COc1ccc(S(=O)(=O)NCCc2sc(-c3cccc(F)c3)nc2C)cc1	none (no result: LmPK inh, RE007 growth inh, Giardia FBPA inh, Cycloheximide cs, Shiga toxin inh)
COC(=O)c1ccc(C(NC(=O)OCc2ccccc2)/C(=C/[C@@H](C)C(=O)NCC2CC2)c2cccnc2)cc1 (stereo partly specified)	none (no result: LmPK inh, RE007 growth inh, TbPYK inhibitor, Cycloheximide cs, Shiga toxin inh)
O=c1[nH]c(SCCOc2ccccc2)nc2ccccc12	none
CC(=O)c1cccc(-n2c(CCC(=O)O)ccc2-c2cccs2)c1	Cycloheximide cs 26
Cc1ccnc(Nc2nc(-c3ccccc3)cs2)c1	Cycloheximide cs 55, Shiga toxin inh 89
O=C(COCC(=O)N/N=C/c1ccc(F)cc1)N/N=C/c1ccc(F)cc1	none
CCc1ccccc1NC(=O)Cn1nnc2sc3c(c2c1=O)CCC(C(C)(C)C)C3 (stereo unspecified)	none (no result: LmPK inh, RE007 growth inh, Giardia FBPA inh, Cycloheximide cs, Shiga toxin inh)
Cc1csc(SCc2nnc(-c3ccc(Cl)cc3)o2)n1	Cycloheximide cs 31.8, Shiga toxin inh 91.5
COc1ccc(NC(=O)Nc2nc3c(s2)CCCC3)cc1	Cycloheximide cs 19
c1ccc(N=Nc2ccccc2)cc1	none (no result: LmPK inh, RE007 growth inh, TbPYK inhibitor, Cycloheximide cs, Shiga toxin inh)
Cc1ccccc1NC(=S)NNC(=O)c1csc2c1CCC(C)C2 (stereo unspecified)	Cycloheximide cs 34.5, Shiga toxin inh 78.3
NC(=O)CC1C(=O)N(c2ccccc2)C(=S)N1NC(=O)c1ccc(Br)cc1 (stereo unspecified)	Giardia FBPA inh inconclusive, Cycloheximide cs 29, Shiga toxin inh 55
CCOC(=O)C1(CCc2ccccc2)CCN(C(=O)CCn2cnnn2)CC1	Cycloheximide cs 12
CC(=NNC(=O)c1cccc(S(=O)(=O)N2CCCC2)c1)c1ccccc1	none (no result: LmPK inh, Giardia FBPA inh, Cycloheximide cs, Shiga toxin inh)
COc1cccc(-n2nnnc2SCC(=O)Nc2nc3c(s2)CCCC3)c1	Cycloheximide cs 25, Shiga toxin inh 87
Cc1cc(NC(=O)COc2ccccc2C(N)=O)no1	none (no result: LmPK inh, Giardia FBPA inh, Cycloheximide cs, Shiga toxin inh)
Cc1cccc(NC(=O)Cc2c(F)cccc2Cl)n1	Cycloheximide cs 28, Shiga toxin inh 112
Cc1cc(Cl)ccc1OCCCC(=O)N1CCOCC1	Cycloheximide cs 37, Shiga toxin inh 71
Cc1ccsc1/C=C(\C#N)C(=O)NCc1ccco1	none
N[C@@H](CSSC[C@H](N)C(=O)O)C(=O)O	none (no result: LmPK inh, RE007 growth inh, TbPYK inhibitor)
CC(=O)Nc1cccc(-c2csc(Nc3cc(C)ccn3)n2)c1	Cycloheximide cs 41, Shiga toxin inh 127

Compound activity (PubChem BioAssay)
